Measurements as given in the supplement of paper PMC10338343.
± gives the standard deviation. Whole data set: some 3,000 sequences, median “pre-steady-state target cleavage rate” near 0.0079, cut for the highest 2% near 0.2. This excerpt belongs to a sample that is enriched for the highest values.

Each sequence was assayed on MILI (PIWIL2) piRISC loaded with piRNA #2 (26 nt) (assay: pre-steady-state target cleavage rate (min^-1); MIWI and MILI are mouse PIWI proteins and EfPiwi is from a freshwater sponge; tags in brackets are library labels; higher = faster piRNA-guided slicing of the target). Conditions: guide: piRNA #2 5'p-UUAGGUAACCCAGUAGAUCCAGAGGA; auxiliary factor: 500 nM mouse GTSF1.
Method: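 Cleave-'n-Seq: a library of target RNAs (target site embedded in constant flanks, ACAGCATTCCGCGTTAGTGATATCCG... 5' flank; DNA-blocked outside the site) at 0.1 nM was incubated with 1 nM active mouse MILI or MIWI piRISC (synthetic 5'-monophosphorylated piRNA guide) with or without 500 nM mouse GTSF1 at 33 °C for 1 min to 16 h. Uncleaved targets were sequenced and normalised to non-target controls, and the pooled three trials were fitted to a burst-and-steady-state model to give the pre-steady-state cleavage rate (min^-1; k3 is constrained to at most 1e-4). Sequence is the target site only; target names encode pairing extent (gX:gY) and contiguous / 1-mismatch / 2-mismatch / bulge geometry. Fits with R² ≤ 0 are excluded.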

CUUAUCCUCUGGAUCUACUGGGUUUCCAAA and CUUAACCUCUGGAUCAACUGGGUUUCCUAA are within error of each other in “pre-steady-state target cleavage rate” value: 0.134 ± 0.047 for the first, 0.101 ± 0.038 for the second.

CUUAUCCUCUGGAUCUACUGGGUUCACCUAA and CUUAUCCUCUGGAUCUACUGGGUUUCGUAA are within error of each other in “pre-steady-state target cleavage rate” value: 0.0872 ± 0.017 for the first, 0.171 ± 0.071 for the second.

CUUAUCCUCUGGAUCAACUGGGUUUCCUAA and CUUAUCCUCUGGAUCUACUGGGUUUCCUUA are within error of each other in “pre-steady-state target cleavage rate” value: 0.199 ± 0.072 for the first, 0.413 ± 0.15 for the second.

Going from CUUAUCCUCUGGAUCUACUGGGUAUCCUAA to CUUAUCCUCUGGAUCUACUGGGUUAUCUAA, the “pre-steady-state target cleavage rate” value rises from 0.0336 ± 0.014 to 0.0884 ± 0.015.

Going from CUUAUCCUCUGGAUCUACUGGGUUCCUAA to CUUAAGCUCUGGAUCAACUGGGUUUCCUAA, the “pre-steady-state target cleavage rate” value falls from 0.239 ± 0.11 to 0.0481 ± 0.015.

Compared with CUUAUCCUCUGGAUCUACUGGGUUAUCCUAA, “CUUAUCCUCUGGAUCUACUGGGUUACCUAA [g2:g26:cont:t1A]” is lower in “pre-steady-state target cleavage rate” value: 0.204 ± 0.046 for the first, 0.125 ± 0.023 for the second.

Compared with CUUAAGCUCAGGAUCAACUGGGUUACCUAA, CUUAAGGACUGGAUCUAUUGGGUUACCUAA is lower in “pre-steady-state target cleavage rate” value: 0.0432 ± 0.014 for the first, 0.0187 ± 0.0078 for the second.

CUUAAGGAGUGGAUCUUCAGGGUUACCUAA and CUUAAGGUCUGGAUGUACUGGGAUACCUAA are within error of each other in “pre-steady-state target cleavage rate” value: 0.0231 ± 0.0065 for the first, 0.0141 ± 0.01 for the second.

CUUAAGGUCUGGAACUUCUGGGUUACCUAA and CUUAAGCUCAGGAUCUACUGGGUAACCUAA are within error of each other in “pre-steady-state target cleavage rate” value: 0.0253 ± 0.015 for the first, 0.0259 ± 0.0088 for the second.

Compared with CUUAACGUCUGGAUCUACUGGGUUACCUUA, CUUAAGGAGUGGAUCUACUGGGUCUACCUAA is lower in “pre-steady-state target cleavage rate” value: 0.0827 ± 0.015 for the first, 0.00823 ± 0.0039 for the second.

First: CUUAAGGACUGGAUCUACUGGGUAUACCUAA
Second: CUUAAGGUCUGGAUCUACAGGGUUACCAAA
The “pre-steady-state target cleavage rate” value of the first is lower: 0.0248 ± 0.016 for the first, 0.106 ± 0.017 for the second.

Going from CUUAUCCUCUGGAUCUACUGGGUUACGCUAA to CUUAUCCUCUGGAUCUACUGGGUAUGCUAA, the “pre-steady-state target cleavage rate” value falls from 0.174 ± 0.026 to 0.092 ± 0.023.

First: CUUAUCCUCUGGAUCUACUGGGUUUGCUAA
Second: CUUAUCCCUCUGGAUCUACUGGGUUACCUAA
The “pre-steady-state target cleavage rate” value of the first is higher: 0.216 ± 0.041 for the first, 0.0911 ± 0.022 for the second.

CUUAUCCUCUGGAUCUACUGGGUUACCCUAA and CUUAUCCUCUGGAUCUACUGGGUUUACCUAA are within error of each other in “pre-steady-state target cleavage rate” value: 0.132 ± 0.049 for the first, 0.107 ± 0.023 for the second.

First: CUUAUCCACUGGAUCUACUGGGUUUCCUAA
Second: CUUAUCCUCUGGAUCUACUGGGUUCCCUAA
The “pre-steady-state target cleavage rate” value of the first is lower: 0.123 ± 0.034 for the first, 0.321 ± 0.13 for the second.

Going from CUUAUCCUCUGGAUCUACUGGGUUUCCUAA to CUUAAGGUGUGGAUCUACUGGGUUACCUUA, the “pre-steady-state target cleavage rate” value falls from 0.252 ± 0.072 to 0.0353 ± 0.011.

Going from CUUAUCCUCUGGAUGUACUGCGUUACCUAA to CUUAAGGACUGGAUCUACAGGGUUACCAAA, the “pre-steady-state target cleavage rate” value rises from 0.0106 ± 0.0045 to 0.0404 ± 0.0091.

First: CUUAAGCUCUCGGAUCUACUGGGUUACCUAA
Second: CUUAUCCUCUGGAUCACUGGGUUACCUAA
The “pre-steady-state target cleavage rate” value of the first is higher: 0.064 ± 0.015 for the first, 0.0129 ± 0.0061 for the second.

Going from CUUAAGGAGACCUACUACUGGGUUACACUAA to CUUAAGGUCUGGAUCUACUGGGUUACCUGAA, the “pre-steady-state target cleavage rate” value rises from less than 0.0001 to 0.0831 ± 0.035.

Compared with CUUAAGCUCUGGAUCUAGUGGGUUUCCUAA, CUUAUCCUCUCGAUCUACUCGGUUACCUAA is lower in “pre-steady-state target cleavage rate” value: 0.0199 ± 0.0071 for the first, 0.0053 ± 0.0015 for the second.

Going from CUUAAGGAGACCUACUACUGUGGUUACCUAA to CUUAACGUCUGCAUCUACUGGGUUACCUAA, the “pre-steady-state target cleavage rate” value rises from less than 0.0001 to 0.126 ± 0.02.

Going from CUUAUCCUCUGGAAUCUACUGGGUUACCUAA to CUUAUCCUCUGGCUCUACUGGGUUACCUAA, the “pre-steady-state target cleavage rate” value rises from 0.156 ± 0.035 to 1.12 ± 0.3.

Compared with CUUAUCCUCUGGACUCUACUGGGUUACCUAA, CUUAUCCUCUGGUCUACUGGGUUACCUAA is higher in “pre-steady-state target cleavage rate” value: 0.0887 ± 0.019 for the first, 0.983 ± 0.34 for the second.

Compared with CUUAUCCUCUGGAGUCUACUGGGUUACCUAA, CUUAUCCUCUGAAUCUACUGGGUUACCUAA is lower in “pre-steady-state target cleavage rate” value: 0.175 ± 0.039 for the first, 0.109 ± 0.023 for the second.

Compared with CUUAUCCUCUGGGUCUACUGGGUUACCUAA, CUUAAGCUCUGGAUGUACUGGGUUUCCUAA is lower in “pre-steady-state target cleavage rate” value: 0.206 ± 0.035 for the first, 0.0435 ± 0.021 for the second.

CUUAAGGUCUGGAUCUACAGGGUUAGCUAA and CUUAAGCUCUGUAUCUACUGGGUUACCUAA are within error of each other in “pre-steady-state target cleavage rate” value: 0.0446 ± 0.012 for the first, 0.0444 ± 0.0099 for the second.

Compared with CUUAAGGAGUGGAUCUACAGGGUUUCCUAA, “CUUAAGGUCUGGAUCUACUGGGUUACCUAU [g2:g23:cont:t1U]” is higher in “pre-steady-state target cleavage rate” value: 0.056 ± 0.012 for the first, 0.101 ± 0.014 for the second.

Compared with CUUAUCCUCUGGAUGUAGUGGGUUACCUAA, CUUAACCUCUGCAUCUACUGGGUUACCUUA is higher in “pre-steady-state target cleavage rate” value: 0.0679 ± 0.01 for the first, 0.178 ± 0.048 for the second.

Compared with CUUAUCCUCUGCAUCUACUGCGUUACCUAA, CUUAUCCUCUGCAUCUACUGGGUUACCUUA is higher in “pre-steady-state target cleavage rate” value: 0.0198 ± 0.0066 for the first, 0.466 ± 0.13 for the second.

CUUAUCCUCUGGAUCUACUGGGUUACCUUA and CUUAUCCUCUGGAUCUACUGGGUUACCAAA are the same in “pre-steady-state target cleavage rate” value: 0.13 ± 0.026 for the first, 0.13 ± 0.023 for the second.

Compared with CUUAUCCUCUGGCAUCUACUGGGUUACCUAA, CUUAUCCUCUGAUCUACUGGGUUACCUAA is lower in “pre-steady-state target cleavage rate” value: 2.56 ± 1.7 for the first, 0.123 ± 0.029 for the second.

Compared with CUUAUCCUCUGCAUCUACUGGGUUACCUAA, CUUAUCCUCUGGGAUCUACUGGGUUACCUAA is lower in “pre-steady-state target cleavage rate” value: 0.275 ± 0.056 for the first, 0.137 ± 0.023 for the second.

Compared with CUUAACCUCUGCAUCUACUGGGUUACCAAA, CUUAUCCUCUGCAUCUACUGGGUUACCAAA is higher in “pre-steady-state target cleavage rate” value: 0.173 ± 0.055 for the first, 0.408 ± 0.12 for the second.

First: CUUAUCCUCUGCGAUCUACUGGGUUACCUAA
Second: CUUAAGCUCUGGAUCUACCGGGUUACCUAA
The “pre-steady-state target cleavage rate” value of the first is higher: 0.0876 ± 0.015 for the first, 0.0213 ± 0.0061 for the second.

Going from CUUAAGCUCUGGAUCUACUGGGUUCACCUAA to CUUAAGGAGUGGAUCUUCUGGGUUACCUUA, the “pre-steady-state target cleavage rate” value falls from 0.0506 ± 0.017 to 0.014 ± 0.007.

For CUUAUCCUCACCAUCUACUGGGUUACCUAA, the “pre-steady-state target cleavage rate” value was 0.127 ± 0.051.
